This is a sample that favours compounds with a hit; in the whole collection about 2.6% have one here.
GLP1R ag: qHTS of GLP-1 Receptor Agonists; Glucagon-like peptide 1 receptor (Homo sapiens), P43220; HEK293 GLP-1R CRE-luciferase, luminescence, 4-6 h; cells express a hypersensitive GLP-1R form; Potency, µM (titrated, usually from 45.6 µM), inactives show at the highest dose activation, actives largely listed as activators; 380,000 compounds, 0.007% hits; further: % of control where 0% means no effect
Target sequence (P43220 whole entry, looked up): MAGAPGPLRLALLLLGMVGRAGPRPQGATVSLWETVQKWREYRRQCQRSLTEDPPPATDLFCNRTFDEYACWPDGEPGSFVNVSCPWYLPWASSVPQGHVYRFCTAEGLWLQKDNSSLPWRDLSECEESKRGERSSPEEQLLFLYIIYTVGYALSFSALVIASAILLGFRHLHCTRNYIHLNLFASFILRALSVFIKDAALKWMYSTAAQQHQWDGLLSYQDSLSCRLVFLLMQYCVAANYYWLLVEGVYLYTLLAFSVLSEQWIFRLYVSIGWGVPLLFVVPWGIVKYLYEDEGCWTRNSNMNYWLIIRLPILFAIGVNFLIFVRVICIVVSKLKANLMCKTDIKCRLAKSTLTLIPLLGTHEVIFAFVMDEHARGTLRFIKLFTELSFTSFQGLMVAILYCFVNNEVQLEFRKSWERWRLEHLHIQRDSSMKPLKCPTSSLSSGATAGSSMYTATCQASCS
HEK293 tox: qHTS of GLP-1 Receptor Inverse Agonists: Cytotox Screen | HEK293 cAMP-luciferase reporter cells, luminescence, 24 h | Potency, µM (top dose mostly 38.3 µM), for inactives: at the highest dose activity change, negative = inhibition, usual class: inhibitors | 410,000 compounds, 0.13% hits | AID 624418, 2012;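 further: loss of luciferase light is scored as toxicity; on the % scale 0 is the no-effect control and ±100 the full control effect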
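Compound-treated cells are incubated 24 hr at 37 deg C under 5% CO2 after a 12 hour attachment period, then luciferase detection reagent is added and luminescence is measured following 12 min at room temperature; lowered signal indicates toxicity.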
GLP1R inv ag: qHTS of GLP-1 Receptor Inverse Agonists (Inhibition Mode); 410,000 compounds, 1.6% hits; HEK293 GLP-1R CRE-luciferase, luminescence, 24 h; GLP-1R form is constitutively active; Potency, µM (highest dose often 38.3 µM), for inactives: top-dose activity change, negative = inhibition, actives largely listed as inhibitors; Glucagon-like peptide 1 receptor (Homo sapiens), P43220; further: on the % scale 0 is the no-effect control and ±100 the full control effect; nearly all actives have a fitted effect of over 55% in size
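qHTS in 1536-well format: reporter HEK293 cells expressing constitutive GLP-1R activity in DMEM + 10% Nu serum, 24 hr with compounds at 37 deg C, luminescence read after 12 min with detection reagent.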
BRCA1 expr act: qHTS Assay to Identify Small Molecule Activators of BRCA1 Expression. MCF7-BRCA1-FFLuc reporter, luminescence, 48 h; response scale: scaled: vehicle 0%, 10 µM genistein 100%. 380,000 compounds, 1.1% hits. Potency, µM (series often up to 46.1 µM), inactives show at the highest dose activation, usual class: activators. AID 624202, 2012; further: nearly all actives have a fitted effect of over 80% in size
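Using MCF7 cells harboring a BRCA1 firefly luciferase reporter, plated 2 h before compound pinning, the screen measured luminescence after 48 h incubation. Responses were normalized to DMSO and 10 microM genistein, then fitted for concentration-effect.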
* hit, by the source's call. The call rests on the fitted dose curve; in most records, active means well fitted curve in the direction sought with a large enough effect; inconclusive means small, poorly fitted or top-dose-only effect, or another doubt; inactive means no such curve, though single readings can be large; an effect the other way counts as inactive or inconclusive. Potency means the concentration at half of the fitted maximal effect.

O=C(NCc1ccc(Cl)cc1)c1ccc(CSCc2cccc(Cl)c2)o1 was read as HEK293 tox 9% and GLP1R inv ag inconclusive.
Screening O=S(=O)(NCCSc1ccccc1)c1ccc(F)cc1 returned GLP1R ag 13%, HEK293 tox 19%, GLP1R inv ag 10µM* and BRCA1 expr act -11%.
`COc1ccc(Oc2nccc(-c3ccccc3)c2C#N)cc1` gave GLP1R ag 11%, HEK293 tox -3%, GLP1R inv ag 8% and BRCA1 expr act 5µM*.
Screening O=C1NC2CCCCN2C12CCN(CCCN1c3ccccc3CCc3ccc(Cl)cc31)CC2 (centres undefined) returned GLP1R ag 0%.
For CC(C)Cn1cnc2c(SCc3ccccc3F)nc(N)nc21 the results were GLP1R ag inconclusive, HEK293 tox -3%, GLP1R inv ag 5% and BRCA1 expr act 5.6µM*.
CCOC(=O)C(=O)N(Nc1ccc(C)cc1)c1ccc(C)cc1 was read as GLP1R ag 33%, HEK293 tox -1%, GLP1R inv ag inconclusive and BRCA1 expr act 11µM*.
COc1ccc(C(CNC(=O)c2cccc(S(=O)(=O)Nc3ccc(F)cc3)c2)N2CCCC2)cc1 (centres undefined) was read as GLP1R ag -11%, HEK293 tox -12%, GLP1R inv ag 10µM* and BRCA1 expr act -32%.
`CC(C)Cn1c(N)c(C(=O)COC(=O)c2ccc(Br)cc2)c(=O)n(C)c1=O` gave GLP1R ag -1%, HEK293 tox -8%, GLP1R inv ag 10µM* and BRCA1 expr act -3%.
Screening Nc1ccc(C(Cc2ccnc3ccccc23)Cc2ccnc3ccccc23)cc1 returned BRCA1 expr act -33%.
Screening COc1ccc(CNc2ncccc2[N+](=O)[O-])cc1 returned GLP1R ag 21%, HEK293 tox -1%, GLP1R inv ag -1% and BRCA1 expr act inconclusive.
For O=C(CCSc1ccccc1)Nc1nccs1 the results were GLP1R ag -14%, HEK293 tox 5%, GLP1R inv ag 0% and BRCA1 expr act 10%.
`CC1CCN(S(=O)(=O)c2ccc3c(c2)N(CC(=O)NCc2ccccc2Cl)C(=O)CS3)CC1` gave HEK293 tox 1% and GLP1R inv ag inconclusive.
Screening Cc1ccc2oc(-c3ccccc3)nc2c1 returned GLP1R ag 7%, HEK293 tox 3%, GLP1R inv ag 40% and BRCA1 expr act inconclusive.
CN(C(=O)CSc1cc(C(=O)c2nccn2C)c2ccccc2n1)c1ccccc1 was read as GLP1R ag 6%, HEK293 tox inconclusive, GLP1R inv ag 10µM* and BRCA1 expr act -84%.
For CCCCCC[n+]1c(-c2ccc(Cl)cc2Cl)csc1Nc1ccccc1 the results were GLP1R ag -2%, HEK293 tox 4%, GLP1R inv ag 10µM* and BRCA1 expr act -19%.
Screening COc1c(C(=O)NNC(=O)c2ccccc2Cl)csc1Br returned GLP1R ag 2%, HEK293 tox -2%, GLP1R inv ag -11% and BRCA1 expr act 10µM*.
Screening Cc1cccc(C)c1NC(=O)CN(C)S(=O)(=O)c1ccc2c(c1)n(C)c(=O)c(=O)n2C returned HEK293 tox -1% and GLP1R inv ag 4%.
O=C(C(=O)N(C1CCCCC1)C1CCCCC1)c1ccccc1 was read as HEK293 tox -4% and GLP1R inv ag inconclusive.
CCCCN=C1NN=C(c2ccc3c(c2)OCCO3)CS1 was read as GLP1R ag 10%, HEK293 tox -23%, GLP1R inv ag 8.9µM* and BRCA1 expr act -11%.
`O=C(NCCc1ccccc1)c1cccc(NC(=O)C2CCCC2)c1` gave GLP1R ag -3%, HEK293 tox -10%, GLP1R inv ag -21% and BRCA1 expr act 10µM*.
CN1CCN(/N=C/c2ccc(Br)cc2)CC1 was read as GLP1R ag 9%, HEK293 tox -11%, GLP1R inv ag -22% and BRCA1 expr act 5.6µM*.
`CCC(=O)C1CCCN(C(=O)CCc2nnc(-c3ccc4c(c3)OCO4)o2)C1` (centres undefined) gave GLP1R ag 0%, HEK293 tox -11%, GLP1R inv ag -4% and BRCA1 expr act 79%.
`Cc1ccc(C(=O)NCCSC(C)(C)C)cc1[N+](=O)[O-]` gave GLP1R ag -4%, HEK293 tox -21%, GLP1R inv ag -1% and BRCA1 expr act 11µM*.
CN(Cc1ccccn1)C(=O)c1cc(COc2ccc(F)cc2Cl)on1 was read as GLP1R ag 8%, HEK293 tox -5%, GLP1R inv ag inconclusive and BRCA1 expr act 82%.
Screening Cc1ccccc1OCC(O)Cn1nnc2ccccc21 (centres undefined) returned GLP1R ag -2%, HEK293 tox -7%, GLP1R inv ag -1% and BRCA1 expr act 13µM*.
For CN(C)C(=O)c1ccc(NC(=O)c2cncc(Br)c2)cc1 the results were GLP1R ag -9%, HEK293 tox -1%, GLP1R inv ag -5% and BRCA1 expr act 11µM*.
CCOc1ccc(NC(=O)CNc2cccc(S(=O)(=O)N3CCCCCC3)c2)cc1OCC was read as GLP1R ag 3%, HEK293 tox -21%, GLP1R inv ag 10µM* and BRCA1 expr act -27%.
`CC(C)NC(=O)C1C(c2ccc(C(F)(F)F)cc2)=Nc2ccccc2N1C(=O)c1cccc(C(F)(F)F)c1` (centres undefined) gave HEK293 tox 3% and GLP1R inv ag inconclusive.
Screening O=C1C(c2ccc(F)cc2)N(CCc2ccccc2)C(=O)CN1C1CCCCC1 (centres undefined) returned HEK293 tox 3% and GLP1R inv ag 10%.
`CC(C(=O)NCc1ccco1)n1nc(-c2ccccc2)c2cc(Cl)ccc21` (centres undefined) gave GLP1R ag -3%, HEK293 tox 1%, GLP1R inv ag -12% and BRCA1 expr act -6%.
For O=C(NC(=S)Nc1ccc(Br)cn1)c1cccs1 the results were GLP1R ag 3%, HEK293 tox inconclusive, GLP1R inv ag inconclusive and BRCA1 expr act 51%.
Screening N/C(=N\OC(=O)CCCc1ccccc1)c1ccccn1 returned GLP1R ag 1%, HEK293 tox 6%, GLP1R inv ag 27% and BRCA1 expr act 11µM*.
For CCOC(=O)c1cc(-c2ccccc2)n(-c2cccc(C(=O)Nc3ccc(OCC)cc3)c2)c1C the results were HEK293 tox 4% and GLP1R inv ag 5µM*.

Screening data (PubChem BioAssay)
